Results on 32 molecules are retold here after PubChem BioAssay (Tox21).

Molecules are shown by their SMILES. Inconclusive results are not listed. Unmarked numbers belong to inactive results. Calls of active or inactive are those of the source. Calls come from the whole dose curve; as a rule, active = well fitted curve in the direction sought with a large enough effect in the repeat runs; inconclusive = weak or mixed curves; inactive = no such curve, though single readings can be large; an effect the other way counts as inactive or inconclusive.

The target in assay [1] is Cytochrome P450 2C9 (Homo sapiens) (UniProt P11712). Kind of assay: Cytochrome P450 Family 2 Subfamily C Member 9 (CYP2C9) small molecule antagonists: luciferase reporter qHTS assay (AID 1671198). For activity change, negative = inhibition: series mostly up to about 120 µM. Note: potency is the fitted concentration of half-maximal effect. In outline: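 CYP2C9 activity was measured with a P450-Glo proluciferin substrate. Enzyme–substrate mix was held with compound for 10 min at room temperature, then NADPH regeneration solution was added for 1 h at 37C. Luciferin product was read as luminescence.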
Sequence of Cytochrome P450 2C9 (Homo sapiens) (P11712 whole entry, looked up): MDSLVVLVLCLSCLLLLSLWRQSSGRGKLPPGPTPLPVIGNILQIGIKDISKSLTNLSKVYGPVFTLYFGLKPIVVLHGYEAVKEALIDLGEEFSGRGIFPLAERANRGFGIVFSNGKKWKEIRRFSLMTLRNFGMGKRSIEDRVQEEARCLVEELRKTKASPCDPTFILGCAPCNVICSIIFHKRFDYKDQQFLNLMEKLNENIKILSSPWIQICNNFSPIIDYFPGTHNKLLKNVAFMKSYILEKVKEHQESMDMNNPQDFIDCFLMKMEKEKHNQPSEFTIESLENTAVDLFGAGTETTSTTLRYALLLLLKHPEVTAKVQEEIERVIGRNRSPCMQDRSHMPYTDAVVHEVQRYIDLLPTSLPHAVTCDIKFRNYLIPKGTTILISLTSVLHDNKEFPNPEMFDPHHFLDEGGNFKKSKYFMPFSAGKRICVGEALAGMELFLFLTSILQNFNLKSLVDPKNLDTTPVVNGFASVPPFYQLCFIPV
On the technique in general: A reporter such as luciferase makes a cellular process visible.

The target in assay [2] is Voltage-gated inwardly rectifying potassium channel KCNH2 (Homo sapiens) (UniProt Q12809). As to the kind of experiment: Human Ether-a-go-go-Related Gene (hERG) channel small molecule antagonists: fluorescence cell-based qHTS assay (AID 1671200).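 Note: hERG-expressing U2OS cells given a thallium stimulus after FluxOR II dye loading; series mostly up to about 77 µM.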 In outline:
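Channel function was assessed by thallium flux. Cells seeded the previous day and kept at 37 C took up FluxOR II dye over 1 h in the dark at room temperature, then sat another 10 min before stimulation.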
(The hERG channel carries a current that helps repolarise heart muscle cells.)

In assay [3] the target is Cytochrome P450 3A4 (Homo sapiens) (UniProt P08684). As to the kind of experiment: Cytochrome P450 Family 3 Subfamily A Member 4 (CYP3A4) small molecule antagonists: luciferase reporter qHTS assay (AID 1671201). For activity change, negative = inhibition: series mostly up to about 120 µM. Note: potency is the fitted concentration of half-maximal effect. Put shortly:
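Compounds in DMSO were pin-transferred onto CYP3A4 enzyme-substrate mix and held 10 min at room temperature. NADPH regenerating solution started the reaction for 1 h; luciferin detection reagent stopped it, and luminescence was read after 20 min.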

Assay [4] has as its target Cytochrome P450 1A2 (Homo sapiens) (UniProt P05177). Kind of assay: Cytochrome P450 Family 1 Subfamily A Member 2 (CYP1A2) small molecule antagonists: luciferase reporter qHTS assay (AID 1671199). For activity change, negative = inhibition: series mostly up to about 120 µM. Note: potency is the fitted concentration of half-maximal effect. Put shortly:
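Luminescence readout (relative luminescence units) after luciferin detection reagent, 20 min RT. Preceded by 1 h room-temperature CYP1A2 reaction with NADPH regeneration solution following 10 min compound preincubation with enzyme and proluciferin substrate. Furafylline positive control.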
% is set by controls: 0 for no effect and ±100 for the full control effect.
Note: nearly all actives have a fitted effect of over 50% in size.

Sequence of Cytochrome P450 1A2 (Homo sapiens) (P05177 whole entry, looked up): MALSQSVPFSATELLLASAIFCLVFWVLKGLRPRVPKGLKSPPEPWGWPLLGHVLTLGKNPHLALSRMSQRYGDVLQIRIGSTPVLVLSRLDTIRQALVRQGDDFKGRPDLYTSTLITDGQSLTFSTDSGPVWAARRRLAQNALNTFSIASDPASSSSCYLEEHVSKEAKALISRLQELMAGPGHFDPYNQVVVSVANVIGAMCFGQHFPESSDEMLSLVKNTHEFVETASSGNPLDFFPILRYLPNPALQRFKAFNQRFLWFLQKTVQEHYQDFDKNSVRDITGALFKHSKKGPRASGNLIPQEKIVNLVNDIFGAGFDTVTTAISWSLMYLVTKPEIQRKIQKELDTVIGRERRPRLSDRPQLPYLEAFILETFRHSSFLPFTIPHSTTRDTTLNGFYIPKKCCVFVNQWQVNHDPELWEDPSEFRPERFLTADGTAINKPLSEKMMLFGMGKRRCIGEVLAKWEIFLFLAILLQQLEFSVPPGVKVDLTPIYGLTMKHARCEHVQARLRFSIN
Sequence of Voltage-gated inwardly rectifying potassium channel KCNH2 (Homo sapiens) (Q12809 whole entry, looked up): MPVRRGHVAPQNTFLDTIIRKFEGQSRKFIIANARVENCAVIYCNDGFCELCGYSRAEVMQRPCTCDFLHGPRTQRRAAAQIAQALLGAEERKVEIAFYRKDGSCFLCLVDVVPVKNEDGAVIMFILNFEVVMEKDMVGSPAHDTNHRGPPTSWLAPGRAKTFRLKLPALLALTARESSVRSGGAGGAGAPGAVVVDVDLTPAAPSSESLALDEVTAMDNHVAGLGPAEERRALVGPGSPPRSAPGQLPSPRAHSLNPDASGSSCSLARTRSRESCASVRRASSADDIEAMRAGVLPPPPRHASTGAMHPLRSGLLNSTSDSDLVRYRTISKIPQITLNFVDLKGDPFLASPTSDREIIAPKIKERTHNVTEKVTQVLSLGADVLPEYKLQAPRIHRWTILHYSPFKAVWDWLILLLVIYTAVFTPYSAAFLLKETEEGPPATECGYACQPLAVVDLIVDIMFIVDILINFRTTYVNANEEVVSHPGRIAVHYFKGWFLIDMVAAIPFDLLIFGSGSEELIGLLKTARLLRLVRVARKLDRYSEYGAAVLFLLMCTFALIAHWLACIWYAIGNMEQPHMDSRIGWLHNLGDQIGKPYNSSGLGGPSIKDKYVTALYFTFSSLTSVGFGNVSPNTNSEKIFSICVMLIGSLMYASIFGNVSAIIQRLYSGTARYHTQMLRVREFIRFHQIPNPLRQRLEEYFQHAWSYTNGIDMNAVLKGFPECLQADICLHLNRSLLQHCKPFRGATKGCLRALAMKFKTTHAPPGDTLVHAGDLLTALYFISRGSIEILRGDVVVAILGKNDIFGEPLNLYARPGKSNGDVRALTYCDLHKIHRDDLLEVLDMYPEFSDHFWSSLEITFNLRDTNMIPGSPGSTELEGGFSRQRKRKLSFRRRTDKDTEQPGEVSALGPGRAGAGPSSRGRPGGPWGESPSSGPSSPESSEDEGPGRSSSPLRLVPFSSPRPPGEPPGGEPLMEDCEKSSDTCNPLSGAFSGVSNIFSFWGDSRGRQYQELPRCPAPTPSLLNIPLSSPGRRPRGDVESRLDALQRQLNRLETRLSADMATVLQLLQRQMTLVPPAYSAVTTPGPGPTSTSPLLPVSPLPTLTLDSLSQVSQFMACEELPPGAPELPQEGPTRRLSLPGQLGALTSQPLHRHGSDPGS
Sequence of Cytochrome P450 3A4 (Homo sapiens) (P08684 whole entry, looked up): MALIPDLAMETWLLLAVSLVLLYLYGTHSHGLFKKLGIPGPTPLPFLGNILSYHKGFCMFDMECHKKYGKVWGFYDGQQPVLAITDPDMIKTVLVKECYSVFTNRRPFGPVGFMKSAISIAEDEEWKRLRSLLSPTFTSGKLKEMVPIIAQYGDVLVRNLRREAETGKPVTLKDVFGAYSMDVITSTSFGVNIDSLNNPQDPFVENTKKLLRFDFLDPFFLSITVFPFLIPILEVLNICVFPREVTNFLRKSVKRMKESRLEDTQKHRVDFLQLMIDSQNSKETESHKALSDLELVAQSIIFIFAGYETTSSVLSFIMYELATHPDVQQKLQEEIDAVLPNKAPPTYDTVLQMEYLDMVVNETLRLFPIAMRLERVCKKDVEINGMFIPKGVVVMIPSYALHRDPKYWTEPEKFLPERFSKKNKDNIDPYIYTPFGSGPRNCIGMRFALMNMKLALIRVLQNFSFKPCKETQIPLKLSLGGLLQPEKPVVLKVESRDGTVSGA

For `Cc1ccc2c(c1)OCC(=O)CO2`, the Potency entry in assay [1], in assay [2] and in assay [3] was “inactive” in each case.

In the case of `CC(C)c1ccc2cc(C(C)C)ccc2c1`, the Potency entry in assay [1], in assay [2] and in assay [3] was “inactive” in each case.

As for `Cc1nc2n(c(=O)c1CCN1CCC(c3noc4cc(F)ccc34)CC1)CCC[C@H]2O`, the activity change, negative = inhibition in assay [1] is 0.924% [at 23.6 µM]; in assay [3] it was 3.18% [at 23.6 µM]. For the same molecule, the Potency result in assay [4] was “inactive”.

`O=C(/N=N/C(=O)OCc1ccccc1)OCc1ccccc1`: the figures for the Potency in assay [1], in assay [4] and in assay [3] were 14.2 µM (active), 17.8 µM (active) and 39.9 µM (active), respectively.

In the case of `Cc1cc(C(C)(C)C)c(O)c(C)c1CC1=NCCN1`, the Potency result in assay [1], in assay [4] and in assay [3] was “inactive” in each case.

`CCCCOCCOC(=O)COc1nc(Cl)c(Cl)cc1Cl`: the Potency result in assay [1] and in assay [3] was “inactive” in each case. Further, the Potency in assay [4] was 39.9 µM (active).

Take `CCCCCCOc1ccccc1C(N)=O`: the Potency in assay [1] is 8.71 µM (active); in assay [4], 13.8 µM (active). For the same molecule, the Potency result in assay [3] is “inactive”.

Take `CCCCCCCCOS(=O)(=O)O`: the Potency in assay [1] was 28.3 µM (active). The Potency result in assay [2] and in assay [3] was “inactive” in each case.

As to `COCCOCCOCCOCCO`, the Potency result in assay [1], in assay [2] and in assay [3] was “inactive” throughout.

For `CCOCCOCCOCC`, the Potency result in assay [1], in assay [4] and in assay [3] was “inactive” each time.

Consider `CO[C@@H]1[C@@H](OC(N)=O)[C@@H](O)[C@H](Oc2ccc3c(O)c(NC(=O)c4ccc(O)c(CC=C(C)C)c4)c(=O)oc3c2C)OC1(C)C`, for which the Potency in assay [1] is 11 µM (active). Moreover, the Potency entry in assay [4] and in assay [3] was “inactive” each time.

`O=C(O)c1ccc(Cl)cc1Cl`: the Potency entry in assay [1], in assay [4] and in assay [3] was “inactive” throughout.

For `Nc1cccc(O)c1`, the Potency in assay [1] is 25.9 µM (active). Besides, the Potency entry in assay [2] is “inactive”.

In the case of `C=C(C)C(=O)OCc1ccccc1`, the Potency entry in assay [1], in assay [2] and in assay [3] was “inactive” throughout.

As to `O=C(c1ccc(O)cc1)c1ccc(O)c(O)c1O`, the Potency entry in assay [1] and in assay [2] was “inactive” each time.

Consider `O=C1CC(c2ccc(Cl)cc2)CC(=O)N1`, for which the Potency entry in assay [1] and in assay [3] was “inactive” in each case. Further, the Potency in assay [4] is 27.5 µM (active).

For the molecule `O=C(CCNNC(=O)c1ccncc1)NCc1ccccc1`, the Potency in assay [1] was 4.9 µM (active). The Potency result in assay [2] was “inactive”.

Turning to `CCC(C=O)CC`, the Potency entry in assay [1], in assay [2] and in assay [3] was “inactive” each time.

`CC1(CO)CN(c2ccccc2)NC1=O` (stereo unspecified): the Potency was 25.2 µM (active) in assay [1], 35.6 µM (active) in assay [4] and 31.7 µM (active) in assay [3].

For `CCCC/C=C\CCCCCCCCCC=O`, the Potency entry in assay [1], in assay [4] and in assay [3] was “inactive” throughout.

For `CC(C)C[C@H](NC(=O)CNC(=O)[C@H](Cc1ccc(O)cc1)NC(=O)[C@H](CO)NC(=O)[C@H](Cc1c[nH]c2ccccc12)NC(=O)[C@H](Cc1cnc[nH]1)NC(=O)[C@@H]1CCC(=O)N1)C(=O)N[C@@H](CCCN=C(N)N)C(=O)N1CCC[C@H]1C(=O)NCC(N)=O` (stereo in doubt), the Potency result in assay [1] and in assay [2] was “inactive” each time.

For `COc1cc(N)ccc1C`, the Potency in assay [1] is 6.26 µM (active); in assay [4], 4.98 µM (active); in assay [3] it was 11.1 µM (active).

As for `O=C(OCC(COC(=O)c1cccnc1)(COC(=O)c1cccnc1)COC(=O)c1cccnc1)c1cccnc1`, the Potency result in assay [4] and in assay [2] was “inactive” throughout.

Turning to `COC(=O)CCCCCCCC(=O)OC`, the Potency result in assay [1] and in assay [3] was “inactive” throughout.

Regarding `NCCS`, the Potency entry in assay [4], in assay [2] and in assay [3] was “inactive” each time.

Turning to `CC(C)(C)c1nnc(NS(=O)(=O)c2ccc(N)cc2)s1`, the Potency result in assay [4], in assay [2] and in assay [3] was “inactive” each time.

In the case of `On1nnc2ccccc21`, the Potency result in assay [1], in assay [2] and in assay [3] was “inactive” throughout.

Take `CCCCCCCCCCl`: the Potency result in assay [1] and in assay [3] was “inactive” each time.

For the molecule `CC(C)=O`, the Potency result in assay [4] and in assay [2] was “inactive” each time.

With `O=C(NCCc1c[nH]c2ccccc12)c1cccnc1`, in assay [4], the Potency was 12.9 µM (active). The Potency entry in assay [2] is “inactive”.

In the case of `OC[C@H](Cc1cccc(O)c1)[C@H](CO)Cc1cccc(O)c1`, the Potency in assay [1] is 23 µM (active); in assay [3], 18.3 µM (active).

`CCOC(=O)/C=C/c1ccccc1`: the Potency in assay [4] was 35.6 µM (active). Besides, the Potency result in assay [2] and in assay [3] was “inactive” throughout.
